ssDAF12 agonist: S. stercoralis DAF-12 nuclear receptor activators, primary screen, cell-based, luminescence, HEK293, GRIP1 co-expression, lit1-tk-luc; HEK293 ssDAF-12/GRIP1 lit1-tk-luc reporter; % of 3 µM dafachronic acid response; activation, % at 6.8 µM; 1% of 370,000 active; AID 652126, 2013;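 active = activation above the mean over all tested compounds plus 3 SD, cut at about 0.9% in these data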;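 note: 0% = DMSO-only wells and 100% = 3 µM delta7-dafachronic acid wells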
hcDAF12 agonist: H. contortus DAF-12 nuclear receptor activators, primary screen, cell-based, luminescence, HEK293, lit1-tk-luc reporter | AID 652067, 2013 | HEK293 hcDAF-12 lit1-tk-luc reporter; 0% DMSO, 100% Δ7-dafachronic acid | activation, % at 6.8 µM | 1.4% of 370,000 active;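 active = activation above the mean of all tested compounds plus 3 SD, cut at about 5.5% in these data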;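 note: 100% = response to 3 µM Δ7-dafachronic acid high control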
DAX1 inh-1: DAX1 (NR0B1) inhibitors, primary screen, cell-based, HEK293, Gal4-DAX1, luciferase luminescence | Nuclear receptor subfamily 0 group B member 1 (Homo sapiens), P51843 | HEK293 Gal4-DAX1 luciferase reporter | inhibition, % at 6.75 µM | 0.99% of 340,000 active | AID 504766, 2011;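 active = inhibition above the mean over all tested compounds plus 3 SD, cut at about 4.2% in these data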;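 note: 0% = DAX1-transfected cells with DMSO and 100% = empty-vector control cells with DMSO; inhibition shows as a rise in luminescence from relieved DAX1 repression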
Target sequence (P51843 207-470 limits assumed): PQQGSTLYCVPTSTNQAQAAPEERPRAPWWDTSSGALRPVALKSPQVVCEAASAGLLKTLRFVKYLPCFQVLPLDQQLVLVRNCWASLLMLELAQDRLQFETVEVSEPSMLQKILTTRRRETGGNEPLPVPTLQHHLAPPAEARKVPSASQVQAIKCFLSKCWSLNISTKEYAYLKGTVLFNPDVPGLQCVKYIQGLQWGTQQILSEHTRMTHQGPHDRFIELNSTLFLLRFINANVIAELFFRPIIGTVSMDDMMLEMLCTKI
DAX1 inh-2: DAX1 (NR0B1) inhibitors on StAR promoter, primary screen, cell-based, luminescence, SF-1 (NR5A1), full-length DAX-1 | HEK293T StAR-luciferase reporter, SF-1/DAX-1 repression relief | inhibition, % at 6.8 µM | 1.1% of 370,000 active | AID 652010, 2013;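 active = inhibition above the mean over all tested compounds plus 3 SD, cut at about 3.6% in these data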;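 note: 0% = DAX-1 cells with DMSO and 100% = cells lacking DAX-1 with DMSO; higher inhibition means more luminescence from relief of DAX-1 repression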
hgDAF-12 ag: H. glycines DAF-12 receptor agonists, primary screen, cell-based, luminescence, HEK293, GAL4 fusion, UAS-luciferase; AID 687014, 2013; Nuclear hormone receptor DAF-12 (Heterodera glycines), GAL4 fusion; HEK293 GAL4-hgDAF12 UAS-luciferase reporter, agonist luminescence; normalized to butyrate control; activation, % at 6.8 µM; 1.8% of 370,000 active;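 active = activation above a cutoff set at the mean of all screened compounds plus 3 SD, cut at about 10% in these data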;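 note: 0% = DMSO wells and 100% = sodium butyrate wells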
AHR activator: AHR activators, primary screen, cell-based, luminescence, luciferase reporter, human | Aryl hydrocarbon receptor (Homo sapiens), P35869 | AHR-responsive luciferase reporter cells | activation, % at 5 µM | 2.5% of 320,000 active | AID 2796, 2010; in the data active = activation above about 47%;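 note: 0% = vehicle wells and 100% = reference agonist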
DAX1 conf: DAX1 (NR0B1) inhibitors relieving SF-1 repression, confirmation, cell-based, luminescence, HEK293T, full-length DAX-1, SF-1 activated StAR promoter; shares compounds with DAX1 inh-2; HEK293T StAR-promoter luciferase reporter, SF-1/DAX-1 repression; inhibition, % at 6.8 µM; 87% of 2,400 active;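 active = inhibition above the average of every tested compound plus 3 SD, cut at about 3.8% in these data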;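 note: 0% = DAX-1 cells with DMSO and 100% = no DAX-1 control cells with DMSO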
SF1 mutant ctr: StAR reporter signal changes without DAX1, counter-screen for DAX1 inhibitor project, cell-based, luminescence, AF-2 mutant SF-1, transactivation; shares compounds with DAX1 inh-2; HEK293 StAR-luciferase, SF-1 AF2 mutant; inhibition, % at 6.8 µM; 78% of 2,400 active; AID 652136, 2013;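 active = inhibition above the mean of all tested compounds plus 3 SD, cut at about 3% in these data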;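 note: 0% = DAX-1 transfected cells with DMSO and 100% = cells without DAX-1 with DMSO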
* = called active by the depositor; x = no result given. Shown are actives, neighbours in structure and some others; about 5.7% of the full set was active somewhere.

SMILES	ssDAF12 agonist	hcDAF12 agonist	DAX1 inh-1	DAX1 inh-2	hgDAF-12 ag	AHR activator	DAX1 conf	SF1 mutant ctr
CC(OC(=O)CC1CCCC1)C(=O)Nc1ccc(S(N)(=O)=O)cc1 (stereo not drawn)	-1	0	-1	4.9*	1	-1	2	1
CCCCN(CC)CCNC(=O)c1cc2c(=O)n(C)c3ccccc3c2s1	0	1	1	3	6	25	x	x
CCC1CCCCN1C(=O)CCS(=O)(=O)c1ccccc1 (stereo not drawn)	0	2	1	4.8*	1	8	4.2*	1
Cc1ccc2nc(SC(C)C(=O)N3CCOCC3)[nH]c2c1 (stereo not drawn)	-1	4	2	7.3*	11*	50*	6.2*	5.0*
Cc1ccc2nc(-c3cccc(Br)c3)c(Cc3ccccn3)n2c1	1.1*	2	x	5.1*	8	x	7.8*	5.0*
CCCOc1ncnc2c1[nH]c1ccc(OC)cc12	0	4	3	0	9	44	x	x
CCOc1ccc(NS(=O)(=O)c2ccc(C(=O)NCC(c3ccco3)N3CCCCC3)cc2)cc1 (stereo not drawn)	-1	-2	-1	-1	-2	x	x	x
CCn1c2ccccc2c2cc(NC(=O)N3CCCCC3)ccc21	0	3	3	4.7*	9	x	10*	5.4*
O=C(c1ccc(Cl)cc1)n1c(NCc2ccccc2)n[nH]c1=S	-2	-1	0	0	2	3	x	x
COc1cc(/C=N/NC(=O)c2cc(C)oc2C)ccc1O	-1	0	2	0	7	17	x	x
Cc1nn2c(=O)cc(COC(=O)c3c(F)cccc3Cl)nc2s1	0	1	2	8.6*	8	0	6.4*	6.2*
COC(=O)c1ccc(COc2cc(O)c3c(c2)OC(C)(C)CC3=O)cc1	-1	-1	1	0	1	-4	x	x
Nc1cc2[nH]c(=O)c3ccccc3c2cc1[N+](=O)[O-]	-1	2	1	5.4*	7	x	0	-1
COc1ccc(CN2CN3Cc4cc(OC)ccc4C3CS2(=O)=O)cc1 (stereo not drawn)	-2	0	x	-1	3	x	x	x
CCc1ccc(CNC(=O)Cc2ccc(NC(=O)C3=C(C)OCCS3)cc2)cc1	0	5	0	15*	9	5	21*	-4
COC(=O)C(Cc1c[nH]c2ccccc12)NC(=O)c1cccs1 (stereo not drawn)	-1	0	2	1	4	4	x	x
Cc1scc(C(=O)N/N=C/c2ccc(OC(C)C)cc2)c1C	0	1	2	0	5	7	x	x
COc1cccc(/C=C2/Sc3ccc(C(=O)NCCN4CCCC4)cc3NC2=O)c1	-1	0	0	10*	3	2	4.6*	3.2*
Cc1ccc(CN(C)C(=O)C2CCC(=O)N(CCc3ccccc3)C2)o1 (stereo not drawn)	-1	2	1	5.8*	4	x	4.2*	3.6*
CCOC(=O)N1CCC(NC(=O)c2ccc3c(c2)N=C(C)c2c(C)ccc(C)c2S3)CC1	-1	-2	0	9.0*	-1	2	15*	-6
O=C(CSc1ccccc1)NC1CCCCCC1	0	6.3*	0	6.2*	9	13	7.7*	3.8*
COc1ccc(OC)c(C(=O)CSc2nnc(-c3cccs3)n2C)c1	-1	-1	0	0	1	-1	x	x
COc1ccc(/C(N)=N/OC(=O)C2CCCCC2)cc1OC	-1	1	2	6.0*	6	1	4	3.6*
Cc1ccc(S(=O)(=O)Cc2ccc(C(=O)N3CCC(C(N)=O)CC3)o2)cc1	-1	2	0	-1	0	2	x	x
C/C(=N\NC(=O)c1ccco1)c1ccc(NC(=O)C(F)(F)F)cc1	-1	5	2	7.2*	9	x	2	1
SMILES	ssDAF12 agonist	hcDAF12 agonist	DAX1 inh-1	DAX1 inh-2	hgDAF-12 ag	AHR activator	DAX1 conf	SF1 mutant ctr
Cc1cc(C)n(-c2ccccc2C#N)n1	-1	1	-1	-1	-1	0	x	x
Cc1ccccc1NC(=O)c1ccc(F)c(S(=O)(=O)NCC2CCCO2)c1 (stereo not drawn)	0	0	0	-1	-2	3	x	x
COc1ccc(/C=N/Nc2nncc3ccccc23)cc1	1.9*	11*	-2	6.4*	17*	48*	14*	2
COc1ccc(-c2ccnc3c(Br)c(C)nn23)cc1	-1	-1	1	4.8*	2	19	1	2
COc1ccc2oc(C(=O)N3CCc4ccccc43)c(C)c2c1	1	4	-2	11*	7	-2	15*	5.3*
Cc1ccc2nc(-c3ccc(Cl)cc3)c(Cc3ccccn3)n2c1	-1	5	x	6.7*	11*	x	14*	4.5*
Cc1ccc2c(c1)-c1nc3ccccc3cc1C2=NC1CCCCC1	1.6*	13*	4	4.8*	19*	79*	4.0*	2
CC(C)CCN1C(=O)c2ccc(C(=O)OCn3nnc4ccccc4c3=O)cc2C1=O	-1	-2	3	0	1	0	x	x
Cc1ccnc(NC(=S)NC(=O)/C=C/c2ccccc2)c1	-1	1	0	0	2	3	x	x
COCc1ccc(C(=O)N2CCCC(Nc3ccc(C(C)C)cc3)C2)o1 (stereo not drawn)	-1	-1	0	-3	0	27	x	x
CCC(C)c1ccc(NC(=O)Nc2cccnc2)cc1 (stereo not drawn)	1	0	2	6.4*	9	79*	4.7*	3.6*

Source: PubChem
